Source: PubChem BioAssay AID624464 (National Center for Advancing Translational Sciences (NCATS), 2012)
The campaign covered roughly 360,000 compounds. About 810 (0.23%) were called active. Cut-off read from the data, not from the text of the source: active = potentiation above about 50%; inconclusive = mostly about 30% to 49%; inactive = weaker than that. The entries come from a sample that favours actives as a whole.

biological target: D(2) dopamine receptor (Homo sapiens) (UniProt P14416); test: Beta-Arrestin HTS for Positive Allosteric Modulators of the Human D2 Dopamine Receptor: Potentiators; conditions: DiscoveRx D2 beta-arrestin cells, luminescence, 90 min; active compounds read high; 100% = 57 uM dopamine signal
Sequence (P14416 whole entry, looked up): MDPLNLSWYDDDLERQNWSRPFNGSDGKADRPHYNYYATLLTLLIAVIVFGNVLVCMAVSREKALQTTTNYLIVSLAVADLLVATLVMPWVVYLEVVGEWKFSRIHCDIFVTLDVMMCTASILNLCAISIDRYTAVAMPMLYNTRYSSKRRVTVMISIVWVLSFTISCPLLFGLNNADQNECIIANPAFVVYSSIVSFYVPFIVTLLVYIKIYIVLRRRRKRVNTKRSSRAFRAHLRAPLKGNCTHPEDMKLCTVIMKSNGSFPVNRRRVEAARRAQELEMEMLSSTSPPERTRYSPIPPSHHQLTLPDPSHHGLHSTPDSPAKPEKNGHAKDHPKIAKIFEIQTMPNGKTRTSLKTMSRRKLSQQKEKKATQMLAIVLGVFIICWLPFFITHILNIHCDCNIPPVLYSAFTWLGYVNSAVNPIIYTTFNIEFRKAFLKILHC
Excerpt: There is great interest in identifying small molecule ligands for G-protein coupled receptors (GPCRs) as nearly 50% of all FDA-approved drugs target these important receptor proteins. […] Amongst the dopamine receptors (DARs), the D2 is arguably one of the most validated drug targets in neurology and psychiatry. For instance, all receptor-based antiparkinsonian drugs primarily work via stimulating the D2 DAR, whereas all FDA-approved antipsychotic agents are antagonists of this receptor. The D2 DAR is also therapeutically targeted in other disorders such as restless legs syndrome, tardive dyskinesia, Tourette's syndrome, and hyperprolactinemia.
To this end, a miniaturized qHTS screen was developed to be screened against the Molecular Libraries Small Molecule Repository (MLSMR). This assay seeks to identify potentiators against the D2 DAR.
NIH Molecular Libraries Probe Production Network [MLPCN]
NIH Chemical Genomics Center [NCGC]
PI Name: David Sibley, National Institutes of Neurological Disorders and Stroke
DiscoveRx D2 cells were thawed from frozen stock and seeded at 2,100 cells/ 3 uL/well media (DiscoveRx Plating Reagent 2) with MultiDrop Combi dispenser (Thermo Scientific, Logan, UT) onto white tissue culture treated 1536-well Aurora plates (Brooks Automation, Chelmsford, MA) and allowed to attach overnight at 37 deg C, 5% CO2. Next, 23 nL/well of compound solutions in DMSO were added with a pintool transfer (Kalypsis, San Diego, CA). As the positive control, 1 uL/well dopamine (EC100, 57 uM final concentration) diluted in buffer (HBSS + 10 mM HEPES + SMB + 0.1 %Tween-20) was dispensed to 1 column of each plate. EC20 (Dopamine at 50 nM final concentration) was dispensed to the rest of the plate except columns 1 &2 which were used as negative control (EC=0, buffer only), 1 uL/well as well. The cells were stimulated by compounds and dopamine for 90 minutes at 37 deg C, 5% CO2, after which 1.5 uL/well of DiscoveRx detection reagent was added with BioRAPTR FRD dispenser. The detection reagent was prepared by mixing of Galacton Star Substrate, Emerald II solution and PathHunter buffer (supplied by the assay kit) together at 1:5:19 proportion accordingly just prior to dispensing. The plates were incubated at ambient temperature for 1 hour and then the luminescent signal was read on ViewLux plate reader (PerkinElmer, Waltham, MA).

SMILES	potentiation
O=C(NCCCn1ccnc1)C(=O)NCC1OCCN1S(=O)(=O)c1cc(F)ccc1F (configuration not stated)	-2.44% (inactive)
CSc1ncnc2c1ncn2CC(=O)C1CCC2C3CCC4=CC(=O)CCC4(C)C3CCC12C (configuration not stated)	-2.03% (inactive)
COc1ccccc1C(=O)Nc1ccc(OCc2nnc3c4ccccc4c(C)nn23)cc1	9.9% (inactive)
COc1ccc(-c2onc3ccc(C(C)=O)cc23)cc1	28% (inactive)
CCOc1ccc(N2C(=O)CC(N(O)c3ccccc3)C2=O)cc1 (configuration not stated)	51.5% (active)
COc1cc2c(cc1OC)CN(C(C)C(=O)Nc1cccc(S(=O)(=O)N3CCOCC3)c1)CC2 (configuration not stated)	-31.3% (inactive)
Cc1ccc(N(CC(=O)NCC2CCCO2)C(=O)CNS(=O)(=O)c2ccc(Cl)cc2)cc1 (configuration not stated)	0.715% (inactive)
CCOC(=O)c1ccc(N2C(=O)CC(N(C)Cc3ccccc3)C2=O)cc1 (configuration not stated)	-5.22% (inactive)
CC(C)Nc1nnc(SC(C)C(=O)N(C)C2CCCCC2)s1 (configuration not stated)	-2.23% (inactive)
Cc1cccc(CNC(=O)c2sc(=O)n(Cc3ccccc3C)c2C)c1	-5.51% (inactive)
CCOc1ccc(OCC(=O)OC(C)C(=O)NC2CCCCC2C)cc1 (configuration not stated)	-13.2% (inactive)
CCC(C)CCN1CCN=C1N(C)C (configuration not stated)	-8.79% (inactive)
Cc1c(C=O)c2ccccn2c1C(=O)c1ccncc1	13.6% (inactive)
Cc1cc(C)cc(C(=O)N(CCc2ccccc2)C2=CC3CCC(C2)N3C)c1 (configuration not stated)	-8.31% (inactive)
CCNC(=O)C1(C)CCN(C(=O)c2ccccc2)C1 (configuration not stated)	-7.31% (inactive)
O=C(Nc1ccnn1C1CCN(C/C=C/c2ccc(F)cc2)CC1)C1CCCC1	-11% (inactive)
CC1=C(C(=O)N(C(C)C)C(C)C)CC(CC(=O)NCCCCc2ccccc2)C(=O)N1CCC1=CCCCC1 (configuration not stated)	-4.46% (inactive)
COc1ccc(O)c(C(=O)c2cnc3onc(C(C)C)c3c2)c1	54.9% (active)
COc1ccccc1Cc1c(-c2ccc(Cl)cc2)nc2ccc(Cl)cn12	-4.81% (inactive)
CCc1nc2ccc(C(=O)N(C)CCN(C)C)cn2c1N(CC)CCOC	-8.24% (inactive)
CCOC(=O)C1(Cc2cccc(OC)c2)CCN(Cc2csc(C(C)=O)c2)CC1	-21.6% (inactive)
Cc1ccc(S(=O)(=O)NCCc2nnc3ccc(SCc4cccnc4)nn23)cc1	-34.2% (inactive)
O=C(NCc1ccccc1)C(c1ccccc1)N(C(=O)c1csnn1)c1ccc(F)cc1 (configuration not stated)	0.0815% (inactive)
CCOC(=O)CN(C(=O)COc1nc(C)cc(C)c1C#N)c1ccc(Cl)cc1	-3.59% (inactive)

SMILES	potentiation
CCOCC(=O)Nc1ncc(S(=O)(=O)c2ccc([N+](=O)[O-])cc2)s1	24.1% (inactive)
COc1cc(C(=O)N2CCN(S(=O)(=O)c3ccc(C(C)C)cc3)CC2)ccc1OCC(=O)N1CCOCC1	0.615% (inactive)
COc1cccc(N=c2oc3c(C)ncc(CO)c3cc2C(N)=O)c1	-0.831% (inactive)
O=C1CSC(c2cccc(F)c2)N1c1ccc(O)cc1 (configuration not stated)	-4.16% (inactive)
Cc1cc(C)n(CC(=O)Nc2ccc([N+](=O)[O-])cc2)n1	70.7% (active)
COc1ccc(-c2nnc(SC(C)C(=O)NC3CC3)o2)cc1 (configuration not stated)	0.965% (inactive)
COc1cc([N+](=O)[O-])cc([N+](=O)[O-])c1NC(=O)N1CCOCC1	-13.5% (inactive)
COc1cccc(N2CC(C(=O)NCc3n[nH]c(=O)c4ccccc34)CC2=O)c1 (configuration not stated)	-3.09% (inactive)
CC1=C(C(=O)N(C(C)C)C(C)C)CC(CC(=O)NCC2CCCCC2)C(=O)N1Cc1ccccc1 (configuration not stated)	1.77% (inactive)
N#Cc1ccc(COC(=O)Cn2nnc(-c3ccccc3)n2)cc1	-0.341% (inactive)
Oc1ccc(-c2onc3ccc(Cl)cc23)cc1	50.4% (active)
COc1ccc(O)c(C(=O)c2cnc3c(c2)c(-c2ccc(F)cc2)c(C#N)c(=O)n3C)c1	11.8% (inactive)
N#C/C(=C\c1ccccc1C(F)(F)F)C(=O)Nc1ccccc1F	57.7% (active)
COc1ccc(C(=O)C[n+]2ccc(N)c(C)c2C)cc1	-3.23% (inactive)
CC1(C)CC(=O)C(C=NCc2cccnc2)=C(O)C1	0.0734% (inactive)
CC(=O)CC[C@@H](C)O[C@@H]1OC(C)[C@H](O)CC1O (some centres not stated)	-9.1% (inactive)
COc1cccc(-c2cnc(OC(C)(C)C)nc2OC(C)(C)C)c1	-5.2% (inactive)
O=C(Oc1ccc(Br)cc1C(=S)N1CCOCC1)c1cccc([N+](=O)[O-])c1	-0.594% (inactive)
CCCC(=O)N1c2ccc(-c3csc(N)n3)cc2CC1C (configuration not stated)	-21.2% (inactive)
Cc1ccc(S(=O)(=O)n2cccc2CO)cc1	-0.194% (inactive)
NC(=O)c1cc(S(=O)(=O)N2CCCC2)ccc1OCc1ccc(F)cc1	-13.4% (inactive)
C=CCn1c2c(c3ccccc31)CCC2	-5.75% (inactive)
O=C1Nc2ccc(Br)cc2/C1=N/N=C/C1=C(N2CCOCC2)C(=C\c2ccccc2)/CC1	-26.8% (inactive)
